Source: PubChem BioAssay
Results with a measured potency or affinity are listed apart. A number with no mark means an inactive call. Calls of active or inactive are those of the source. How the calls were made is not given here.

Legend:
[1] = HepG2 cell cytotoxicity, dose response, cytotoxicity control, plate reader, cherry-pick, antagonist series (AID 743416); details: series mostly up to 26 µM;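 further: 0% = neutral control wells and -100% = positive control wells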
[2] = A549 cell cytotoxicity, dose response, cytotoxicity control, plate reader, cherry-pick, antagonist series (AID 743412); details: series mostly up to 26 µM;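 further: 0% = neutral control wells and -100% = positive control wells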
[3] = A2780 ovarian cancer cell cytotoxicity, dose response, cytotoxicity control, plate reader, dry powder samples (AID 743046); details: series mostly up to 35 µM;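 further: 0% = neutral control wells and -100% = cytotoxic reference compound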
[4] = cytotoxicity in OVCAR8 ovarian cancer cells, dose response, PAX8 project, cell-based, plate reader, dry powder samples (AID 743197); details: series mostly up to 35 µM
[5] = target: Melanocortin receptor 4 (Homo sapiens) (UniProt P32245); assay: MC4R antagonists, dose response, counter-screen for LGR2 antagonist project, cell-based, plate reader, cherry pick (AID 743444); details: MC4R-expressing cells, antagonist mode; series mostly up to 35 µM

COc1cccc(-c2nc3ccc(N4CCN(C)CC4)cc3[nH]2)c1
outcome [1]: inactive

O=c1[nH]c2ccccc2n1C1CCN(C(c2ccccc2OC(F)(F)F)c2nnnn2Cc2ccccc2)CC1 (centres undefined)
outcome [1]: inactive

O=Cc1cn(Cc2cccc([N+](=O)[O-])c2)c2ccccc12
outcome [2]: inactive

O=C(Cc1ccccn1)N1CCCCN2[C@@H](CO)[C@@H](c3ccc(-c4ccccc4F)cc3)[C@@H]2C1
outcome [3]: inactive | outcome [4]: inactive

COc1ccc(-c2ccc([C@@H]3[C@@H](CO)N4CCCCN(C(=O)Cc5ccccc5)C[C@H]34)cc2)cc1
outcome [3]: inactive | outcome [4]: inactive

O=C(Cc1cccnc1)N1CCCCN2[C@H](C1)[C@H](c1ccc(C#CC3CCCC3)cc1)[C@@H]2CO
outcome [4]: inactive

O=C(O)c1nn(Cc2ccc(Cl)cc2Cl)c2ccccc12
outcome [2]: inactive | outcome [1]: inactive | outcome [5]: inactive

O=C(Cc1ccccn1)N1CCCCN2[C@@H](CO)[C@@H](c3ccc(-c4ccc(F)cc4)cc3)[C@@H]2C1
outcome [3]: inactive | outcome [4]: inactive

CNC(=O)Oc1cccc(-c2cn3cc(Cl)ccc3n2)c1
outcome [2]: inactive | outcome [1]: inactive

CC(C)(C)n1cc(C(=O)c2ccc3ccccc3c2O)cn1
outcome [1]: inactive

Cc1ccc(OC(=O)N(C)C[C@@H]2OCc3ccccc3-c3c(n(C)c4ccccc34)C(=O)N([C@@H](C)CO)C[C@H]2C)cc1
activity change, negative = cytotoxicity [3]: -16.8% [at 8 µM]

O=c1c2ccccc2nc(/C=C/c2ccc([N+](=O)[O-])o2)n1-c1ccc(O)cc1
outcome [5]: inactive

Clc1cccc(N2Cc3cc(-c4ccccc4)ccc3-n3nncc3C2)c1
outcome [2]: inactive | outcome [1]: inactive

COc1cc2c(cc1OC)CN(c1ccc([N+](=O)[O-])c(C(F)(F)F)c1)CC2
outcome [1]: inactive | outcome [5]: inactive

COC(=O)c1ccc(NC(=O)CSc2nc3ccc(N4C(=O)C5C6C=CC(C6)C5C4=O)cc3s2)cc1 (centres undefined)
outcome [2]: inactive

O=C(Cc1ccncc1)N1CCCCN2[C@H](C1)[C@H](c1ccc(C#Cc3ccccc3F)cc1)[C@@H]2CO
outcome [3]: inactive
